Outcome and activity change, negative = inhibition data for 34 molecules are collected here from PubChem BioAssay (NCATS).

A number with no mark means an inactive call. Active and inactive are the calls of the source. The call rests on the fitted dose curve; in most records, active means well fitted inhibition curve with a large enough effect; inconclusive means small, poorly fitted or top-dose-only effect; inactive means no such curve, though single readings can be large or run the other way.

This assay is described as follows: qHTS assay for measurement of the activity of small molecule inhibitors on Zika virus induced Caspase-3 activity in human astrocytoma cells (AID 1224859).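 Further: plate controls were ZIKV-infected untreated cells for no effect and uninfected cells for full effect.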 To be noted: SNB-19 ZIKV-induced caspase-3/7, luminescence, 6 h; series mostly up to 45.7 µM. The gist of the method:
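SNB-19 astrocytoma cells, 250/well, pretreated 1 h with compounds, then Zika virus at 2 FFU/cell for 6 h at 37 C; Caspase-Glo 3/7 luminescence after 30 min; percent inhibition normalised to uninfected and infected controls.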
For orientation: Quantitative high-throughput screening tests each substance at several concentrations.
`CCOC(CN1CCN(CC(C)C(=O)c2ccccc2)CC1)c1ccccc1` (centres undefined): the outcome was inactive.

On to `CC1=C(CC(=O)O)c2cc(F)ccc2/C1=C\c1ccc(S(C)=O)cc1` (centres undefined), for which the molecule was called inactive.

`CN(C)CC[C@@H](c1ccc(Cl)cc1)c1ccccn1`: the outcome was inactive.

Take `COc1ccc2cc1Oc1cc3c(cc1OC)CC[N+](C)(C)[C@H]3Cc1ccc(cc1)Oc1c(OC)c(OC)cc3c1[C@@H](C2)[N+](C)(C)CC3`: the molecule was classed as inactive.

As to `O=C(O)c1ccccc1-c1ccc(C(F)(F)F)cc1`, the molecule was called inactive.

In the case of `CC1(C)CO[C@@H](CC(=O)O)CN1`, the outcome was inactive.

For the molecule `O=C(O)CN1C(=O)c2cccc3cccc(c23)C1=O`, the outcome was inactive.

As for `CC[N+](CC)(CC)CCOc1ccc(/C=C/c2ccccc2)cc1`, the result was inactive.

In the case of `O=C(O)CC(O)C(=O)O` (centres undefined), the call was inactive.

`CCCOC(=O)c1ccccc1`: the call was inactive.

Take `NC(=O)NNc1ccccc1`: the molecule was called inactive.

Consider `CSc1ccc2c(c1)C(N1CCN(C)CC1)Cc1ccccc1S2` (centres undefined), for which the molecule was called inactive.

`O=C1c2c(O)cccc2Cc2cccc(O)c21`: the outcome was inactive.

Turning to `C#CCN(C)Cc1ccccc1`, the molecule was classed as inactive.

With `C[C@@H]1CCN(C(=O)[C@H](CCCN=C(N)N)NS(=O)(=O)c2cccc3c2NC[C@H](C)C3)[C@@H](C(=O)O)C1`, the molecule was classed as inactive.

As to `C[C@@H]1CN(c2c(F)c(F)c3c(=O)c(C(=O)O)cn(C4CC4)c3c2F)C[C@H](C)N1`, the outcome was inactive.

With `COc1ccc(S(=O)(=O)Nc2nnc(CC(C)C)s2)cc1`, the molecule was classed as inactive.

With `CC(=O)Nc1ccc(/C=N/NC(N)=S)cc1`, the molecule was called inactive.

Regarding `Cc1ccc(C(C)C)cc2c(C)ccc1-2`, the outcome was inactive.

Regarding `O=C1N=C(O)CN1/N=C/c1ccc(-c2ccc([N+](=O)[O-])cc2)o1`, the molecule was classed as inactive.

As for `CC(=O)Oc1c(C)c(C)c2c(c1C)CC[C@@](C)(CCC[C@H](C)CCC[C@H](C)CCCC(C)C)O2`, the call was inactive.

For `CC1(C)S[C@@H]2[C@H](NC(=O)Cc3ccccc3)C(=O)N2[C@H]1C(=O)O` (tested in a mixture with another compound), the call was inactive.

Regarding `CN(N=O)C(=O)N[C@@H]1[C@@H](O)[C@H](O)[C@@H](CO)O[C@@H]1O`, the outcome was inactive.

Take `NC(CSCC(=O)O)C(=O)O` (centres undefined): the result was inactive.

Consider `O=C1NC(=O)[C@@]2(CCOc3ccc(F)cc32)N1`, for which the outcome was inactive.

`CC(C)(C)c1onc(OCP(=O)(O)O)c1CC(N)C(=O)O` (centres undefined): the call was inactive.

For the molecule `CC(CN(C)C)CN1c2ccccc2CCc2ccccc21` (centres undefined), the outcome was inactive.

Consider `C[C@@H]1C[C@H]2[C@@H]3C[C@H](F)C4=CC(=O)C=C[C@]4(C)[C@@]3(F)[C@@H](O)C[C@]2(C)[C@@]1(O)C(=O)CO`, for which the molecule was called inactive.

As for `CN1CCC[C@@H]1Cc1c[nH]c2ccc(CCS(=O)(=O)c3ccccc3)cc12`, the outcome was inactive.

For `O=C1O[C@H](CO)[C@@H](O)[C@H](O)[C@H]1O`, the call was inactive.

Regarding `CC1=C(C/C=C(\C)CCC[C@H](C)CCC[C@H](C)CCCC(C)C)C(=O)c2ccccc2C1=O`, the result was inactive.

Take `O=C(O)COc1nn(Cc2ccccc2)c2ccccc12`: the molecule was called inactive.

With `NC(N)=NCCC[C@H](N)C(=O)O`, the molecule was classed as inactive.

`O=c1[nH]c(=O)c2[nH]c(=O)[nH]c2[nH]1`: the activity change, negative = inhibition was -0.8% [at 9.06 µM].
